Results: the supplement of paper PMC10849652
Targets with a hit are over-represented here; the source holds about 8,800 in all. About 0.5% of all pairs of compound and target were hits.

Legend:
Test in all cases: log2 fold change, soluble protein after heating vs DMSO (PISA); higher = thermal stabilisation; K562 lysate, 10 uM; active = over 0.2 and 3.5 SD of the protein, either way, in both replicates (recomputed)
[1] = compound: CCCS(=O)(=O)Nc1ccc(F)c(C(=O)c2c[nH]c3ncc(-c4ccc(Cl)cc4)cc23)c1F [vemurafenib]
Outline: (§1)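 A 30 min treatment with 10 μM compound was applied to crude K562 extract at 1 mg/mL protein in PBS pH 7.4 with 1 mM MgCl2. Heating for 3 min spanned 48°C-58°C, after which aliquots were pooled, adjusted to 0.5% NP-40 at 4°C and spun at 21,000xg for 90 min. TMTpro 16plex LC-MS/MS of the supernatant, with channel sums equalised, gave values recorded as log-two fold change in thermal stability against solvent controls, from duplicates.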

[2] = compound: CCCS(=O)(=O)Nc1ccc(F)c(C(=O)c2c[nH]c3ncc(Cl)cc23)c1F
Outline: as §1

[3] = compound: CCN(CCCOc1ccc2c(Nc3cc(CC(=O)Nc4cccc(F)c4)[nH]n3)ncnc2c1)CCOP(=O)(O)O [barasertib]
Outline: as §1

[4] = compound: CC[C@@H]1C(=O)N(C)c2cnc(Nc3ccc(C(=O)NC4CCN(C)CC4)cc3OC)nc2N1C1CCCC1
Outline: as §1

[5] = compound: CC[C@@H]1C(=O)N(C)c2cnc(Nc3ccc(C(=O)N[C@H]4CC[C@H](N5CCN(CC6CC6)CC5)CC4)cc3OC)nc2N1C(C)C [volasertib]
Outline: as §1

[6] = compound: CCn1c(C(=O)N(C2CC2)C2CC2)cc2c3c(ncn3C)c(Nc3cc(C)n(C)n3)nc21
Outline: as §1

[7] = compound: CCn1cc(-c2ccnc3[nH]c(-c4cccc(CN(C)C)c4)cc23)c(-c2ccc(NC(=O)N(C)C)cc2)n1
Outline: as §1

[8] = compound: CN1CCC(CNc2ccc3ncc(-c4cccc(OC(F)(F)F)c4)n3n2)CC1
Outline: as §1

[9] = compound: CN1CCN(CCOc2cc(OC3CCOCC3)c3c(Nc4c(Cl)ccc5c4OCO5)ncnc3c2)CC1 [saracatinib]
Outline: as §1

[10] = compound: CN1CCN(c2nc(C3=C(c4c[nH]c5ccccc45)C(=O)NC3=O)c3ccccc3n2)CC1 [sotrastaurin]
Outline: as §1

Measured: log2 fold change

ALDH18A1 (UniProt P54886)
UniProt P54886, sequence (P54886 whole entry, looked up): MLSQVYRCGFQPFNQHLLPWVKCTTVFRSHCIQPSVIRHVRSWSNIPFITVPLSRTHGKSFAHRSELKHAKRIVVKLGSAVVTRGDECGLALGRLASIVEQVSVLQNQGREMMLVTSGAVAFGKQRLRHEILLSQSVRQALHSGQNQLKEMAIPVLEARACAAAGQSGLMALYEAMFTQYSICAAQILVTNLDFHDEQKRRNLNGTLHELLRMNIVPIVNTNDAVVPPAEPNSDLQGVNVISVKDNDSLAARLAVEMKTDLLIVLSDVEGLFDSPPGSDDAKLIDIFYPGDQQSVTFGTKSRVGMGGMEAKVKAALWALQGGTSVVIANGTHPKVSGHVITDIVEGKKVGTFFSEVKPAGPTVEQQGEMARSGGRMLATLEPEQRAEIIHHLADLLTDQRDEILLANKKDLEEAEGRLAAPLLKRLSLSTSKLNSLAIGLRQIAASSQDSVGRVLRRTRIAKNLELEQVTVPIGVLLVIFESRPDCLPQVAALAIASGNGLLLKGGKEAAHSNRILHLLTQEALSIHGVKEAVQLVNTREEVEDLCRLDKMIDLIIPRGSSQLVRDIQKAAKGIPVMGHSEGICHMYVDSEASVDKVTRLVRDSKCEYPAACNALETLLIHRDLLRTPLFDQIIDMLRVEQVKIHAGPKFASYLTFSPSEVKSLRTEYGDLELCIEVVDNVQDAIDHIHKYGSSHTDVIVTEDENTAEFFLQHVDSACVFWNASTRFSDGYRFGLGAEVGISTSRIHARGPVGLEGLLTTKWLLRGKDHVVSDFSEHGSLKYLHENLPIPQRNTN
inactive: [1] 0.052 | [2] -0.006 | [3] 0.033 | [4] -0.054 | [5] -0.033 | [6] 0.036 | [7] 0.009 | [8] -0.005 | [9] 0.003 | [10] 0.014

ARMCX5 (UniProt Q6P1M9)
UniProt Q6P1M9, sequence (Q6P1M9 whole entry, looked up): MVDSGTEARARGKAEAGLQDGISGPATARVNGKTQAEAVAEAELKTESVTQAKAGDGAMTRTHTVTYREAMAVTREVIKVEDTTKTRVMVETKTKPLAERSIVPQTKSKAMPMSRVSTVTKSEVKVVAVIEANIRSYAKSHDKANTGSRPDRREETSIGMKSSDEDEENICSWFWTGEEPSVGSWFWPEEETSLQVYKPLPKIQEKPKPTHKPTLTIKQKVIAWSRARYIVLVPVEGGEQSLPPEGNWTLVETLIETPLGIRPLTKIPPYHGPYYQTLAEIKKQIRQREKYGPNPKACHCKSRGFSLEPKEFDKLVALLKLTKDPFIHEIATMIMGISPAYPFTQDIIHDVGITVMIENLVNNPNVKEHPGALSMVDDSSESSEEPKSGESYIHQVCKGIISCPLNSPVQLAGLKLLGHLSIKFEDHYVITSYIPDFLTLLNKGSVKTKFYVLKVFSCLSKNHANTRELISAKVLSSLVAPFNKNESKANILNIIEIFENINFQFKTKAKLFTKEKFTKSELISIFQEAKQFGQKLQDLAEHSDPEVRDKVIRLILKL
inactive: [1] 0 | [2] 0.032 | [3] 0.007 | [4] -0.034 | [5] -0.012 | [6] -0.027 | [7] -0.099 | [8] -0.03 | [9] 0.043

AIFM2 (UniProt Q9BRQ8)
inactive: [1] -0.19 | [2] 0.091 | [3] -0.029 | [4] -0.018 | [5] -0.004 | [6] -0.089 | [7] -0.057 | [8] 0.149 | [9] -0.062 | [10] 0.036

AK1 (UniProt P00568)
active: [7] 0.332
inactive: [1] 0.01 | [2] -0.036 | [3] -0.012 | [4] -0.027 | [5] 0.021 | [6] 0.017 | [8] -0.135 | [9] -0.012 | [10] -0.024

ASB6 (UniProt Q9NWX5)
UniProt Q9NWX5, sequence (Q9NWX5 whole entry, looked up): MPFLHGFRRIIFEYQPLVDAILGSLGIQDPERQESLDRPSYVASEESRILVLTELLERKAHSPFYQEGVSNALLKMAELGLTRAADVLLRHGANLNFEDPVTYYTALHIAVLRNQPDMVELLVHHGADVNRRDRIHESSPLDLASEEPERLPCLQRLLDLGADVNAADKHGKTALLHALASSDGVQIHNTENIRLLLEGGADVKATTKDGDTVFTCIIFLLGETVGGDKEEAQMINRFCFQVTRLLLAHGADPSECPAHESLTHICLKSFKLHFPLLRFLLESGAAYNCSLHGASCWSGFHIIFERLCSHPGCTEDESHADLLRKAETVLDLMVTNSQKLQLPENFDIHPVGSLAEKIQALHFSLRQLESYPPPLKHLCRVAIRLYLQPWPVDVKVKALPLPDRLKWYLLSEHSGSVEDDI
active: [4] 0.651
inactive: [1] -0.249 | [2] -0.039 | [3] 0.109 | [5] -0.026 | [6] -0.002 | [7] 0.182 | [8] 0.075 | [9] -0.05 | [10] -0.01

ANXA2 isoform 2 (UniProt P07355)
UniProt P07355, sequence (P07355 whole entry, looked up): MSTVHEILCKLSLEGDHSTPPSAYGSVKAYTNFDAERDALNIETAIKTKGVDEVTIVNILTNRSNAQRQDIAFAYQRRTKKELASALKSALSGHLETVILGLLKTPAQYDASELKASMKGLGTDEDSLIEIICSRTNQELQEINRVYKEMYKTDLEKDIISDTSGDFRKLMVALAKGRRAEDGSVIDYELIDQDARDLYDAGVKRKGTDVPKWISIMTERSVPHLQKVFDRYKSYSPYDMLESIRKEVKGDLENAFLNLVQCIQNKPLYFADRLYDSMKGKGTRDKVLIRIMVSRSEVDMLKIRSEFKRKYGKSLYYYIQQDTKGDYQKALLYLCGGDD
inactive: [1] -0.03 | [2] -0.004 | [3] -0.021 | [4] 0 | [5] 0.017 | [6] 0.033 | [7] -0.003 | [8] -0.02 | [9] 0.013 | [10] -0.012

ADAR isoform 4 (UniProt P55265)
inactive: [1] 0.077 | [2] 0.051 | [3] 0.061 | [4] 0.011 | [5] 0.003 | [6] 0.025 | [7] -0.001 | [8] -0.049 | [9] 0.04 | [10] 0.032

ABCF2 isoform 2 (UniProt Q9UG63)
UniProt Q9UG63, sequence (Q9UG63 whole entry, looked up): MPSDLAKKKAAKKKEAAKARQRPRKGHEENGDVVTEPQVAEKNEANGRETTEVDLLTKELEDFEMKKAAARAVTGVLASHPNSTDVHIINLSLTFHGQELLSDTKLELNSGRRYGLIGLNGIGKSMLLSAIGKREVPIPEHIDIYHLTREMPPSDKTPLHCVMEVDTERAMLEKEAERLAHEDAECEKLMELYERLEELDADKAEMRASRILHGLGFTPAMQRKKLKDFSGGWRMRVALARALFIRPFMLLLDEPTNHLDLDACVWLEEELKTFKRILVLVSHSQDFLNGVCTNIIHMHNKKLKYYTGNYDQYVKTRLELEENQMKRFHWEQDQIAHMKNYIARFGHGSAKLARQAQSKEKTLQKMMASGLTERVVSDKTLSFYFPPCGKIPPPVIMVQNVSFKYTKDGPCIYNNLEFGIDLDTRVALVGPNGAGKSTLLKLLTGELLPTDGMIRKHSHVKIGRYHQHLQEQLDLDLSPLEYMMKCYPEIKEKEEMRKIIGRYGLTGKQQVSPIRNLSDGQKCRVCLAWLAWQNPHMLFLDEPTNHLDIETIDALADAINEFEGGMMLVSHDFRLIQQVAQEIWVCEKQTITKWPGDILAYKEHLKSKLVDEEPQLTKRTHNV
inactive: [1] 0.017 | [2] 0.002 | [3] -0.014 | [4] -0.072 | [5] -0.045 | [6] 0.026 | [7] -0.008 | [8] -0.026 | [9] 0 | [10] 0.036

APEX1 (UniProt P27695)
active: [7] 0.37
inactive: [1] 0.019 | [2] 0.017 | [3] -0.027 | [4] -0.03 | [5] -0.004 | [6] 0.043 | [8] -0.07 | [9] -0.001 | [10] 0.009

ALG3 (UniProt Q92685)
UniProt Q92685, sequence (Q92685 whole entry, looked up): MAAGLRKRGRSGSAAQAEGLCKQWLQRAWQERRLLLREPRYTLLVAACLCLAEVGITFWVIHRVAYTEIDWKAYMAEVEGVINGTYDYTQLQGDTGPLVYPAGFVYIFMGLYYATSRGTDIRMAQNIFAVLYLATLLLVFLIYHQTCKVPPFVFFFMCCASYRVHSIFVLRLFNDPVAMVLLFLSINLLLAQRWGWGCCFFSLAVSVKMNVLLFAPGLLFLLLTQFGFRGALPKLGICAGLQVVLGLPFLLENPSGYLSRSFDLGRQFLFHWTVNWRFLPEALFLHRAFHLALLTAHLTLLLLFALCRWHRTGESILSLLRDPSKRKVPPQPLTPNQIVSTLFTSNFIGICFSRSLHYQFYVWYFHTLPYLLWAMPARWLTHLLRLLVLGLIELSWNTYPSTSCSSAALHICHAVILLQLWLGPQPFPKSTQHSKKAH
inactive: [1] 0.084 | [2] -0.011 | [3] 0.031 | [4] 0.012 | [5] 0.01 | [6] 0.032 | [7] -0.371 | [8] 0.06 | [9] 0.068 | [10] 0.029

AKAP8 (UniProt O43823)
inactive: [1] 0.006 | [2] 0.044 | [3] 0.056 | [4] -0.009 | [5] -0.03 | [6] -0.013 | [7] -0.056 | [8] 0.044 | [9] 0.075 | [10] 0.008

ABCA3 (UniProt Q99758)
UniProt Q99758, sequence (Q99758 whole entry, looked up): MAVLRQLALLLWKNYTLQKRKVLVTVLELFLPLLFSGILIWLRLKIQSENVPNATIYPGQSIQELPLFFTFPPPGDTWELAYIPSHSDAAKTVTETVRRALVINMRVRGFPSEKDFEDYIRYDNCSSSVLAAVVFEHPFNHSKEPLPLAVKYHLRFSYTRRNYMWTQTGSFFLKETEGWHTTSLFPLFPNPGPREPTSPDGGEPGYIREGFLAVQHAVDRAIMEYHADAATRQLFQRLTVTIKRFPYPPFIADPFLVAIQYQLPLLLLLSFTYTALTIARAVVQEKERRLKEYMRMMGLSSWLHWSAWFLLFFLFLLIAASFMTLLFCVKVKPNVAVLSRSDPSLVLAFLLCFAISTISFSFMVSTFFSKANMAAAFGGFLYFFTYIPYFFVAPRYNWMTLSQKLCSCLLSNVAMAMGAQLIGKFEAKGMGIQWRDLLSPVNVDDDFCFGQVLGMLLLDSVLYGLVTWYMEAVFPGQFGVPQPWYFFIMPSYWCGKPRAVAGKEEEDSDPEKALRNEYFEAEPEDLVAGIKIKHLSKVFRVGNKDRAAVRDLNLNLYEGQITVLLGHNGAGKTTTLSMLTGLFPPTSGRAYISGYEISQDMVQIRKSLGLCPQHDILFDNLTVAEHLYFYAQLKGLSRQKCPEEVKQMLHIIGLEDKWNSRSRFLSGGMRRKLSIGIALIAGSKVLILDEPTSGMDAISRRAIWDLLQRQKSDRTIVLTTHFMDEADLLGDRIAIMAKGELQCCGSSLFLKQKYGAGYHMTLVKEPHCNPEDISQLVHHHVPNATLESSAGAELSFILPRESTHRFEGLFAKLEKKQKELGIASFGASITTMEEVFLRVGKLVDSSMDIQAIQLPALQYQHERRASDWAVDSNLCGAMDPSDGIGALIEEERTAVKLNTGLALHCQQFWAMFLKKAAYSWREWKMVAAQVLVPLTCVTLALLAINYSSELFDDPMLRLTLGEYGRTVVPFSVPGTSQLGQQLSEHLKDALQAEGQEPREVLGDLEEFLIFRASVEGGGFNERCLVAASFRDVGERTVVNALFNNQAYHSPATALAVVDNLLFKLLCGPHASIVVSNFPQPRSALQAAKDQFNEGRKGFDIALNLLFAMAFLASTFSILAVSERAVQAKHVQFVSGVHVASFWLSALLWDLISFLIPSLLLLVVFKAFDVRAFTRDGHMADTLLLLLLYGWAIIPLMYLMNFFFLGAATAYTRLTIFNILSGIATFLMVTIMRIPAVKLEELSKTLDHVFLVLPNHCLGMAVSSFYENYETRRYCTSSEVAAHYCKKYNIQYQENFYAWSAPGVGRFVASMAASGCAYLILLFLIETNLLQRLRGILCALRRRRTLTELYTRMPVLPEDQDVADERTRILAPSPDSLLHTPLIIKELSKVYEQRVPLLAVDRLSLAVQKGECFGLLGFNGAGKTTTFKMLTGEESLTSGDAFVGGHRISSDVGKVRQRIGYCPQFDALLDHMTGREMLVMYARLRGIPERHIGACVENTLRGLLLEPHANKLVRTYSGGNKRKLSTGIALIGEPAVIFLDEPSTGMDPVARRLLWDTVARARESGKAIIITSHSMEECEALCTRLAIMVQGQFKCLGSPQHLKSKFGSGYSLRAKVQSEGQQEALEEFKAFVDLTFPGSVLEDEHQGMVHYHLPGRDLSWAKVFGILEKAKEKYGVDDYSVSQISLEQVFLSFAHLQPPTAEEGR
inactive: [1] 0.114 | [2] -0.044 | [3] 0.057 | [4] -0.009 | [5] 0.089 | [6] -0.163 | [7] -0.086 | [8] 0.051 | [9] -0.05 | [10] 0.031

ASCC2 (UniProt Q9H1I8)
inactive: [1] 0.037 | [2] 0.069 | [3] 0.025 | [4] -0.054 | [5] -0.024 | [6] 0.007 | [7] 0.051 | [8] -0.103 | [9] 0.04 | [10] 0.027

ADRM1 (UniProt Q16186)
inactive: [1] -0.01 | [2] 0.033 | [3] 0.031 | [4] -0.026 | [5] -0.036 | [6] 0.008 | [7] -0.024 | [8] -0.027 | [9] 0 | [10] 0.002
